From PubChem BioAssay (EPA / NIEHS)
Active and inactive are the calls of the source. Rule for the calls: active = hit-call score of the fitted dose curve at least 0.9, where 1 is the maximum; inactive = score below 0.9.

Read-out: E-selectin (Homo sapiens) (UniProt P16581)
Assay: BSK_3C_Eselectin: BioMAP Diversity Plus: 3C Assay for Eselectin Biomarker Activity (AID 2283015);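 note: cell surface E-selectin protein quantified by ELISA 24 h after dosing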
Settings: primary human endothelial cells (HUVEC); actives raise or lower the signal
In short: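 Human vascular endothelium from umbilical vein is exposed to test chemicals for 24 h. E-selectin levels are read by ELISA and compared with DMSO controls.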

E-selectin (Homo sapiens), sequence (P16581 whole entry, looked up): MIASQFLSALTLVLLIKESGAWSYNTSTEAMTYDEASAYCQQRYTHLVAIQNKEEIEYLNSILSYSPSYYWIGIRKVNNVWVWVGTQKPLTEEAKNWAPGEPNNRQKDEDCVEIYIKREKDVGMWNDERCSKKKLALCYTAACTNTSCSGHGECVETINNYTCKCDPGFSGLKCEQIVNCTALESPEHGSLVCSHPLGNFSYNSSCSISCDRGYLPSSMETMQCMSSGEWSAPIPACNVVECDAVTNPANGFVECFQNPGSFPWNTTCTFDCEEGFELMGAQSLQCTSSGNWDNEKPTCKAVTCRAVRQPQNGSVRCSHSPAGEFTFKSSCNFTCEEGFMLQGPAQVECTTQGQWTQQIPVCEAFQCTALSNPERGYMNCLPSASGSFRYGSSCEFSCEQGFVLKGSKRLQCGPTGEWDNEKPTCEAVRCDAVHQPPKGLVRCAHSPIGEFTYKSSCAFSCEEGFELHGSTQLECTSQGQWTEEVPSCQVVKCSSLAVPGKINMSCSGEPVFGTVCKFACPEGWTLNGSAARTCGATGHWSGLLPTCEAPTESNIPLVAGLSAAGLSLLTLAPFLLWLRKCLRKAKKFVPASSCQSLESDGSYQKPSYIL

outcome, inactive:
O=C1CCCN1CCO
CCCCNc1ccc(NCCCC)c2c1C(=O)c1ccccc1C2=O
CCCCC(CC)COCC1CO1 (stereo not drawn)

Read-out: Interleukin-1 alpha (IL1a), IL1A (gene 3552)
Assay: BSK_BE3C_IL1a: BioMAP Diversity Plus: BE3C Assay for Interleukin-1 alpha (IL1a) Biomarker Activity (AID 2283016)
Settings: primary human bronchial epithelial cells; actives raise or lower the signal
In short: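 Human primary bronchial epithelial cells, 24 h chemical exposure; IL-1a quantified by ELISA, fitted bidirectionally against DMSO. Cytotoxicity assessed in parallel by SRB total-protein staining at the time of measurement.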

outcome, inactive:
O=C1CCCN1CCO
CCCCNc1ccc(NCCCC)c2c1C(=O)c1ccccc1C2=O
CCCCC(CC)COCC1CO1 (stereo not drawn)

Read-out: Monocyte Chemoattractant Protein-1 (MCP1), CCL2 (gene 6347)
Assay: BSK_3C_MCP1: BioMAP Diversity Plus: 3C Assay for Monocyte Chemoattractant Protein-1 (MCP1) Biomarker Activity (AID 2283017)
Settings: primary human endothelial cells (HUVEC); actives raise or lower the signal
In short: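 Endothelial cells from human umbilical vein are dosed with chemical, cultured 24 h, then assayed for MCP-1 by ELISA; both increases and decreases are modelled against DMSO controls.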

outcome, inactive:
O=C1CCCN1CCO
CCCCNc1ccc(NCCCC)c2c1C(=O)c1ccccc1C2=O
CCCCC(CC)COCC1CO1 (stereo not drawn)

Read-out: Human Leukocyte Antigen - DR isotype (HLADR), HLA-DRA (gene 3122)
Assay: BSK_3C_HLADR: BioMAP Diversity Plus: 3C Assay for Human Leukocyte Antigen - DR isotype (HLADR) Biomarker Activity (AID 2283019);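 note: ELISA of cell-surface HLA-DR on HUVEC 24 h after dosing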
Settings: primary human endothelial cells (HUVEC); actives raise or lower the signal
In short: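 Endothelial cells from human umbilical vein are treated with test chemical; after 24 h, HLA-DR levels are measured by ELISA. Data are fitted in both directions using DMSO as the baseline.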

outcome, inactive:
O=C1CCCN1CCO
CCCCNc1ccc(NCCCC)c2c1C(=O)c1ccccc1C2=O
CCCCC(CC)COCC1CO1 (stereo not drawn)

Read-out: Interleukin-8 (IL8), CXCL8 (gene 3576)
Assay: BSK_3C_IL8: BioMAP Diversity Plus: 3C Assay for Interleukin-8 (IL8) Biomarker Activity (AID 2283020)
Settings: primary human endothelial cells (HUVEC); actives raise or lower the signal
In short: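 Primary human umbilical vein endothelial cells were dosed for 24 h. IL-8 was quantified by ELISA and fitted bidirectionally against DMSO. Cytotoxicity was assessed in parallel cultures by SRB staining at 560 nm.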

outcome, inactive:
O=C1CCCN1CCO
CCCCNc1ccc(NCCCC)c2c1C(=O)c1ccccc1C2=O
CCCCC(CC)COCC1CO1 (stereo not drawn)

Read-out: Monokine induced gamma interferon (MIG), CXCL9 (gene 4283)
Assay: BSK_3C_MIG: BioMAP Diversity Plus: 3C Assay for Monokine induced gamma interferon (MIG) Biomarker Activity (AID 2283021)
Settings: primary human endothelial cells (HUVEC); actives raise or lower the signal
In short: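 HUVEC primary endothelial cultures dosed with chemical; MIG quantified by ELISA at 24 h. Data fitted bidirectionally against DMSO control, with parallel SRB total-protein staining for cytotoxicity.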

outcome, inactive:
O=C1CCCN1CCO
CCCCNc1ccc(NCCCC)c2c1C(=O)c1ccccc1C2=O
CCCCC(CC)COCC1CO1 (stereo not drawn)
